The supplement of paper PMC6555819

How the values were obtained:
Assay in all cases: PBM binding z-score (relative to random genomic background probes); higher = stronger binding; sequences stand for … in GC…GCGATTGACAGCGTAGAATGAAGG
[1] = test system: PPARg:RXRa DBDmut IVT, anti-RXR (DBD mutation: RXRa K156A/R161A, NR concentration 270 nM, RXRa partner concentration 90 nM)
In short: (§1)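 Binding z-scores were set against random background probes. The data came from custom Agilent 4×180K protein-binding microarrays carrying double-stranded probes with 34-nt variable regions, incubated 1 h with ligand-free nuclear receptor dimers. Partner-specific antibodies detected binding, and scanned fluorescence was regression-normalized.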

[2] = test system: PPARg:RXRa IVT, anti-PPARg (NR concentration 270 nM, RXRa partner concentration 90 nM)
In short: as §1

[3] = test system: PPARg DBDmut:RXRa IVT, anti-PPARg (DBD mutation: PPARg1 K132A/R137A, NR concentration 270 nM, RXRa partner concentration 90 nM)
In short: as §1

[4] = test system: PPARg DBDmut IVT, anti-PPARg (DBD mutation: PPARg1 K132A/R137A, NR concentration 270 nM)
In short: as §1

[5] = test system: PPARg homodimer (NR concentration 180 nM)
In short: as §1

[6] = test system: PXR:RXRa (NR concentration 270 nM, RXRa partner concentration 90 nM)
In short: as §1

[7] = test system: PXR homodimer (NR concentration 270 nM)
In short: as §1

[8] = test system: RARa:RXR (NR concentration 270 nM, RXRa partner concentration 90 nM)
In short: as §1

[9] = test system: RARa homodimer (NR concentration 270 nM)
In short: as §1

[10] = test system: RARb:RXRa (NR concentration 270 nM, RXRa partner concentration 90 nM)
In short: as §1

Sequence | PBM binding z-score [1] | PBM binding z-score [2] | PBM binding z-score [3] | PBM binding z-score [4] | PBM binding z-score [5] | PBM binding z-score [6] | PBM binding z-score [7] | PBM binding z-score [8] | PBM binding z-score [9] | PBM binding z-score [10]
ATCTCTAGGTAAAGTTCTGTGAAAGATCGATAGA | 2.44 | 1.61 | 1.11 | 1.68 | 1.26 | 0.0126 | 0.619 | 0.484 | 0.939 | 0.419
CCTACTGGGCCCAGGTCATTGATCAGTCAAAGCA | -0.465 | 1.3 | -0.756 | -1.2 | 0.811 | 1.72 | 0.241 | 2.05 | 0.064 | 1.95
TAGCCTAGGTCATTCAGGGGCCATTATAGAAAGC | 1.86 | 3.06 | 0.753 | 0.98 | 2.02 | 3.3 | 0.128 | 3.79 | 0.894 | 3.98
ACATACGGGTCAACGAGGTTATAGCACGCGTATA | 3.32 | 4.26 | 2.04 | 0.961 | 2.67 | 5.01 | 2.89 | 5.03 | 1.03 | 3.99
GATACAGGGACAAGGCCAGAGTACGCGTATTGAT | 0.111 | 0.0816 | -0.754 | -0.819 | 0.187 | -0.396 | 0.236 | -0.445 | -0.566 | 0.943
GCGACTGGGGCAAAGCAGGTTACAATAAGGTTGG | 4.73 | 3.71 | -0.466 | -0.774 | 0.387 | 0.661 | -0.376 | 0.904 | -0.625 | 1.06
GCGACTGGGGCATAGCAGGTTACCATAAGGTTGG | 3.87 | 2.96 | -0.728 | -0.706 | -0.174 | 0.0194 | -0.519 | 0.4 | -0.975 | 0.81
CCTGCTAGGTCAATGCTCAGCTAAAGCAGCTCGC | 4.63 | 3.35 | 0.0583 | -0.86 | 0.329 | 0.498 | -0.943 | 1.19 | -0.48 | 3.61
ATCTCTAGGTAACAAGTTCATTGAAAGAGAGGAC | 3.39 | 3.28 | 1.38 | 1.78 | 1.57 | 3.71 | 5.1 | 2.06 | 1.52 | 1.89
ATCTCTAGATAAAGTTCAGTGAAAGATCGATAGA | -0.492 | 0.294 | 0.931 | 0.898 | 0.994 | 1.36 | 1.39 | 0.786 | 1.06 | 2.17
CATACAGGGTCAGCTAGGCCAGAGTAGGGACGGC | 1.4 | 2.5 | 0.615 | 1.03 | 1.25 | 1.89 | -0.17 | 2.74 | 0.0717 | 4.31
CCTACTGGGCCAATCAGAGGTCATTGATCATATG | 4.6 | 4.19 | 1.25 | 0.284 | 4.19 | 5.06 | 3.38 | 5.18 | 0.519 | 3.27
AGACAAAGTTCATCTAGGTAACGTAAGATATGCT | 1.22 | 3.2 | 1.33 | 1.93 | 3.1 | 5.34 | 6.29 | 4.17 | 1.38 | 4.98
GCTATTAGTTGAATGGGCAACCGAATGATTCTCG | 0.75 | -0.332 | -0.684 | 0.178 | -0.436 | -0.587 | -0.28 | -0.707 | 0.153 | -0.226
TAGCCTATGTCATTCAGGGGCCAGTATAGAAAGC | 0.367 | 0.511 | -0.0468 | 0.315 | -0.12 | -0.141 | -0.435 | 0.125 | -0.558 | 0.742
ATACCAATGTGATCGTGAGGTCGTTGATACTAAC | -0.174 | 0.568 | 0.648 | 1.38 | 0.242 | 2.06 | 1.23 | 1.39 | -0.115 | 0.569
AGAACGAGGGCACGCTGAGTTGATCGCAGAGTAG | 4.59 | 4.13 | 0.408 | -0.362 | -0.239 | 1.53 | 0.103 | 0.735 | -1.04 | 2.57
CCTGCTAAGTCATGGTCAGCTAATCTACAGTATG | 0.985 | -0.177 | -0.766 | -0.271 | 0.146 | -0.158 | -0.39 | -0.0535 | -0.167 | 0.586
CAAACTAGGTCACAGAGGTAAAAGTCCGTGCGTA | 8.62 | 8.89 | 3.39 | 1.6 | 2.55 | 2.53 | 0.79 | 3.47 | 0.948 | 4.35

Sequence | PBM binding z-score [1] | PBM binding z-score [2] | PBM binding z-score [3] | PBM binding z-score [4] | PBM binding z-score [5] | PBM binding z-score [6] | PBM binding z-score [7] | PBM binding z-score [8] | PBM binding z-score [9] | PBM binding z-score [10]
CCAAACAGGTGAGAAGGTAACTCAGCCTCGATTA | 1.49 | 1.46 | 0.108 | -0.155 | 0.805 | -0.406 | 0.0845 | 0.105 | 0.426 | 0.534
GCTGCTAGGTCAAGTTGGTCAGCTAACGGGTACG | 4.62 | 4.19 | -0.715 | -0.257 | 1.75 | 1.68 | -0.361 | 2.19 | 0.462 | 4.38
CAAACTAGGTCTCCGGAAGGTCAAAGTCCGCATG | 5.21 | 4.82 | 0.561 | 0.489 | 2.44 | 3.68 | 1.14 | 3.9 | 0.122 | 3.23
CGTCCAAGGTCAGCAGATCAGTGAAAGCGACGTG | 2.68 | 2.66 | 0.547 | -0.498 | 2.2 | 2.49 | 0.4 | 3.08 | 0.548 | 5.02
TGAATGAGGTTATAAGATCAGAGAACGTTGCAAA | 0.837 | 1.71 | 0.635 | 0.498 | 0.196 | 0.687 | -0.71 | 1.18 | -0.143 | 0.975
CCAGACAGGTGAGAAGGTACCTCAGCCTCGATTA | 0.836 | 0.42 | -0.603 | -0.799 | 0.408 | -0.434 | -0.569 | -0.0825 | -0.214 | 0.313
TCTATTAGTTGAAGGGCAATCGACGAGTCCGTTT | 2.4 | 0.352 | -0.193 | -0.223 | 0.916 | 0.833 | 0.904 | 0.162 | 0.81 | 1.24
ACTAGCAGGCCAAGGGTCACTCGAGATTAGTCCG | 1.3 | 3.54 | -0.0207 | -0.0831 | 2.15 | 3.15 | -0.376 | 3.97 | 0.545 | 3.48
GCGACTGGGGCATCAGCAGGTAACCATAACTTAA | 3.85 | 3.1 | -0.465 | -0.924 | 0.206 | -0.194 | -0.176 | 0.582 | -0.479 | 0.352
TTCCCAAGGTGAGCTGAGGTCGTTGATCCAACTC | 0.471 | 1.12 | -1.17 | -1.13 | 0.0355 | 4.98 | 0.698 | 2 | -0.927 | 1.75
CATCGGAGGACAACAGGAGGTCAGAGCTGCCAGA | 0.575 | 1.3 | -0.47 | -0.762 | 1.51 | 2.23 | 0.834 | 2.69 | 0.396 | 3.08
ATCTCTAGGTAAAGCTCAGTGAAAGATCGATAGA | 2.67 | 1.38 | 0.778 | 0.893 | 0.544 | -0.131 | 0.14 | 0.258 | 0.432 | 0.0103
TCTATTAGTTGAAGGGTAACCGACGAGTCCGTTT | 2.52 | 0.636 | 0.556 | 0.761 | 1.56 | 1.03 | 0.714 | 1.09 | 1.6 | 0.96
CGTTACGGGTCAAGGTTATAGCACGGGTGGTACG | 2.15 | 3.69 | 0.343 | -0.183 | 1.78 | 3.44 | 0.111 | 3.92 | 0.367 | 4.29
GCGACTGGGGCATCAACAGGTTACCATAACTTAA | 3.85 | 3.26 | 0.132 | -0.496 | 0.784 | 0.139 | -0.425 | 0.551 | -0.516 | 0.911
ATCGAAAGGTCGAGGTGAGTATCGAGAAAGGGAA | 0.319 | 2.07 | 0.156 | 0.836 | 1.5 | 2.44 | 0.217 | 3.52 | 0.474 | 4.2
CAAACTAGGTCACGGTCAAAGTCGGTTTGTGCCA | 8.53 | 9.26 | 4.37 | 3.83 | 2.22 | 2.72 | -0.218 | 3.68 | 0.991 | 4.81
TGAATTAGGTTAAAGATCAGGGAACGTGGCGTCG | 6.08 | 5.63 | 0.86 | 1.43 | 1.58 | 0.403 | 0.276 | 1.12 | 1.04 | 1.19
TAGCCTAGGTCACGCGGGCCAGTATAGTGTCGGC | 2.95 | 4.27 | -0.0213 | 0.00762 | 1.6 | 1.84 | -0.691 | 3.32 | -0.183 | 4.33
